A selection: hits, their analogues and other compounds. The true share with any hit is near 19%.
MCF10A rereplic: DNA re-replication induction in MCF 10a cells | actives 2.9% (n = 350,000) | Potency, µM (top dose mostly 46.1 µM), without a hit: at the top dose activity, positive = re-replication, most hits filed as activators | MCF 10A DNA re-replication, Hoechst nuclear intensity, 48 h; note: potency is the fitted concentration of half-maximal effect; % of control where 0% means no effect; nearly all actives have a fitted effect of over 50% in size
IL-1B inflam inh: blocks inflammasome-driven IL-1 beta release. THP-1 LPS/ATP IL-1B secretion, AlphaLISA, 16 h; stronger effect = lower value. activity change, % at 57.5 µM. actives 4.7% (n = 360,000). AID 743279; in the data active = activity change below about -50%; inconclusive = mostly about -30% to -49%; note: % is set by controls: 0 for no effect and ±100 for the full control effect
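THP-1 cells pretreated 1 hr with compounds (up to 57.5 uM final), then stimulated with LPS (250 ng/mL final) plus ATP (1.25 mM final); secreted IL-1B measured by AlphaLISA after 16 hr, decreased signal indicating inhibition.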
DT40 TDP1 CPT: DT40-hTDP1 cell growth loss with CPT. chicken DT40 Tdp1-/-;hTDP1 cells + 20 nM CPT, ATP luminescence, 48 h. Potency, µM (series often up to 46.2 µM), without a hit: at the top dose activity change, negative = growth inhibition, most hits filed as inhibitors. actives 12% (n = 420,000); note: potency is the fitted concentration of half-maximal effect; % is set by controls: 0 for no effect and ±100 for the full control effect; nearly all actives have a fitted effect of over 55% in size
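Chicken DT40 Tdp1-/- cells stably complemented with human TDP1 were seeded at 400 cells/well in medium containing 20 nM camptothecin, exposed to pin-transferred compounds, and grown at 37 °C for at least 48 hr. Viability was read as ATP luminescence.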
Chronic BCR inh: inhibitors of chronic active B-cell receptor signaling. ABC-DLBCL IkBa-CBG/CBR reporter, luminescence ratio, 4 h. Potency, µM (series often up to 46.1 µM), without a hit: at the highest dose activity change, negative = inhibition, usual class: inhibitors. actives 0.05% (n = 340,000). AID 493014; active = well fitted inhibition curve with a large enough effect in the signal ratio, with a control signal flat, not every such curve was filed as active; inconclusive = small, poorly fitted or top-dose-only effect, or effect the other way, or a change in a side signal; the % refers to the signal ratio;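 note: potency is the fitted concentration of half-maximal effect; plate controls were basal doxycycline-induced cells for no effect and cells given 10 µM MG132 for full effect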
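Compounds up to 46 uM were incubated four hours with TMD8 cells whose green CBG68 luciferase is fused to IkappaBalpha; red CBR luminescence normalised the signal, and concentration-effect curves were fitted to fusion, red and ratio data.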
TDP1 cell noCPT: qHTS for Inhibitors of human tyrosyl-DNA phosphodiesterase 1 (TDP1): qHTS in cells in absence of CPT; Potency, µM (doses to about 46.2 µM), for inactives: top-dose activity change, negative = growth inhibition, hits mostly inhibitors; AID 686978, 2013; actives 15% (n = 420,000); DT40 Tdp1-/- hTDP1 cells, no CPT, ATP luminescence, 48 h; note: potency is the fitted concentration of half-maximal effect; % is set by controls: 0 for no effect and ±100 for the full control effect; nearly all actives have a fitted effect of over 55% in size
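Camptothecin absent (DMSO only). Human TDP1-complemented DT40 knockout cells, 400 cells/well, 37 °C for minimum 48 hr; ATP measured via CellTiter-Glo, 30 min dark incubation, luminescence.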
SW480 rereplic: DNA re-replication induction in SW480 cells. actives 1.8% (n = 340,000). SW480 DNA re-replication, Hoechst DNA content imaging, 48 h. Potency, µM (doses to about 46.1 µM), for inactives: top-dose re-replication activation, usual class: activators; note: potency is the fitted concentration of half-maximal effect; % of control where 0% means no effect; nearly all actives have a fitted effect of over 55% in size
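Quantitative HTS format with DMSO vehicle controls; 48 hr drug incubation at 37 C, then 40 min Hoechst staining and scanning imager measurement at 405 nm excitation.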
* marks the source's active call; other numbers are inactive results; u = inconclusive; x = no result given; [ ] = dose if it differs, or a comment. Unless noted, calls come from the whole dose curve; as a rule, active = well fitted curve in the direction sought with a large enough effect; inconclusive = small, poorly fitted or top-dose-only effect, or another doubt; inactive = no such curve, though single readings can be large; an effect the other way counts as inactive or inconclusive.

SMILES | MCF10A rereplic | IL-1B inflam inh | DT40 TDP1 CPT | Chronic BCR inh | TDP1 cell noCPT | SW480 rereplic
CCN1C(=O)C(F)(CC)C(=O)c2ccccc21 (centres undefined) | -2.0% | 13.6 | 6.9% | -6.4% | -0.6% | 2.7%
Cc1ccc(NC(=S)N(CCN(C)C)Cc2cccs2)cc1 | 22.3% | -4.3 | -3.7% | -4.4% | -1.1% | -25.2%
COc1ccc(NC(=O)C2CCN(c3nc4ccccc4[nH]3)CC2)cc1OC | x | x | -3.6% | x | -3.6% | x
CCCCn1c(N)c(N(CC(C)C)C(=O)CSc2nnc(C)n2-c2ccc(OC)cc2)c(=O)[nH]c1=O | -0.5% | 0.9 | 6.6% | -2.7% | 15.0% | -32.2%
COc1ccc(S(=O)(=O)NC2CC(C)(C)NC(C)(C)C2)cc1C(C)C | 8.6% | -23.8 | u | -1.3% | u | -1.5%
O=C1c2ccccc2C(=O)N1c1ccc2ncccc2c1 | x | x | 0.0% | x | -0.6% | x
COc1ccc(Cc2nnc(SCC(=O)N3CCN(c4ccccc4)CC3)o2)cc1 | -3.1% | 0.0 | 23.1µM* | -1.2% | 23.1µM* | 7.9%
Cc1cccc(CN2Cc3cccc4c3[C@H](C=CC4)CC2=O)c1 | x | x | 15.8µM* | x | 20µM* | x
CCCCn1nnnc1C(c1cc2ccccc2o1)N1CCN(CCN(C)C)CC1 (centres undefined) | x | -4.7 | u | x | 20.6µM* | x
O=C(CNC(=O)c1cc(Cl)cc([N+](=O)[O-])c1)NC1CC1 | 0.3% | 6.0 | -7.8% | -0.9% | 14.2% | -2.5%
CCCNC(=O)C1(C)CCCN(Cc2ccc(C(F)(F)F)cc2)C1 (centres undefined) | x | 9.5 | 20.6µM* | x | u | x
COc1ccccc1NS(=O)(=O)c1cc(N)ccc1N1CCCC1 | 2.8% | -18.0 | u | -1.5% | u | 2.8%
CC(C)Nc1nc(-c2ccccc2)nc(-n2ccnc2)n1 | 21.9% | u | -3.0% | 3.1% | -27.4% | 16.1%
COc1cc2ncnc(NCCc3ccccc3)c2cc1OC | 2.9% | 0.0 | 13µM* | -1.2% | 9.2µM* | -1.4%
CC(C)=CCC/C(C)=C/CNC(=O)CC1C[C@H](C(=O)N(C(C)C)C(C)C)[C@@]2(C)c3[nH]c4ccccc4c3CCN2C1=O (some centres undefined) | 0.9% | -17.3 | 16.4µM* | -2.0% | 23.1µM* | -65.8%
CCCNC(=O)C1(C)CCCN(Cc2ccc(-c3ccccc3)o2)C1 (centres undefined) | x | -22.9 | 23.1µM* | x | 20.6µM* | x
O=C(N/N=C\C=C\c1ccc2c(c1)OCO2)c1ccc(F)cc1 | u | -16.4 | 27.2% | u | -20.0% | -18.6%
Cc1ccc(C)c(N2CCN(CCCNC(=O)c3ccc4nc(N5CCCCC5)sc4c3)CC2)c1 | x | x | 18.4µM* | x | 10.3µM* | x
O=C(Nc1ccc(N2CCOCC2)cc1)c1cccc(S(=O)(=O)N2CCCCC2)c1 | 4.5% | -13.2 | 14.6µM* | 0.1% | 14.6µM* | -1.6%
O=C(COC(=O)CN1C(=O)C2CCCCC2C1=O)NCc1ccc(Cl)cc1Cl (centres undefined) | -2.4% | -2.6 | -23.8% | 2.3% | 5.1% | -5.7%
OC(c1ccc2c(c1)CN(Cc1cccc3nccnc13)CCO2)C1CCCCC1 (centres undefined) | x | x | 5.7% | x | -19.3% | x
Cc1cccc(C)c1NC(=O)C(c1ccccc1)n1c(=O)c(-c2ccco2)nc2ccccc21 (centres undefined) | x | -5.3 | u | x | u | x
O=S(=O)(c1cccs1)N1CCN(Cc2cccc(F)c2)CC1 | 8.0% | 5.7 | -23.6% | -5.9% | 2.6% | -17.3%
O=C(NCC(c1ccco1)N1CCc2ccccc2C1)c1ccc(Br)cc1 (centres undefined) | u | -4.4 | u | -0.1% | 23.1µM* | 9.2%
Cc1csc(C(C)N(C)C(=O)c2cnn(-c3nccc(-c4cc(C)sc4C)n3)c2C)n1 (centres undefined) | x | x | -5.6%[9.04 µM] | x | u | x
SMILES | MCF10A rereplic | IL-1B inflam inh | DT40 TDP1 CPT | Chronic BCR inh | TDP1 cell noCPT | SW480 rereplic
Nc1nnc(CCS(=O)(=O)c2cc(Cl)ccc2Cl)s1 | 2.0% | 14.1 | -21.7% | 2.6% | -19.9% | -0.4%[9.22 µM]
Cc1cccc(CN2C3=NCCCN3c3ccccc32)c1 | -9.6% | -3.6 | 20.6µM* | -0.5% | 14.6µM* | 0.5%
CCn1c(COc2ccccc2C)nnc1SCC(=O)OC | 1.4% | 8.4 | -12.9% | 6.9% | -2.8% | -2.4%
COc1ccc(S(=O)(=O)N2CCN(C(=O)c3cc(-c4ccc(C)cc4)n[nH]3)CC2)cc1 | 13.4% | -83.2* | 25.9µM* | 0.4% | u | u
CC(C)Oc1ccc(CNC(=O)CCCN2C(=O)C(c3ccccc3)Oc3cccnc32)cc1 (centres undefined) | 0.8% | 0.0 | -23.3% | 3.4% | 11.8% | -20.9%
COc1ccccc1N1CCN(S(=O)(=O)CCNC(=O)COc2ccc(C(C)C)cc2)CC1 | x | x | u | x | 16.4µM* | x
CCOc1cc(CNCCN2CCOCC2)ccc1OCc1ccccc1Cl | 14.0% | u | u | u | 18.4µM* | 20.6µM*
Cc1ccccc1NC(=O)c1c(C)oc2ccc(O)c(CN3CCCC(C)C3)c12 (centres undefined) | x | x | 10.3µM* | x | 20.6µM* | x
COc1cc2[nH]c(=S)n(C3CCN(Cc4ccccc4)CC3)c(=O)c2cc1OC | -0.7% | 22.7 | u | 5.6% | 18.4µM* | -3.9%
CC(=O)Nc1cc(-c2ccccc2)nn1Cc1ccc(Cl)cc1 | 6.8% | -20.2 | -17.8% | -1.7% | 1.5% | -0.7%
CCOc1cc(/C=N/NC(=O)c2c(-c3ccccc3)noc2C)ccc1O | 9.4% | 38.2 | -22.8% | -6.9% | -7.4% | 3.7%
O=C(COC(=O)c1ccccc1C(=O)c1ccc(Cl)cc1)NC(c1ccccc1)c1ccccc1 | 15.3% | -19.6 | 11.6µM* | -0.3% | 14.6µM* | 2.1%
COc1ccc(NC(=O)CCCOc2ccc(C)cc2)cc1S(=O)(=O)N1CCCCC1 | x | -2.4 | u | x | u | x
COc1cc(C(=O)NCCC(=O)NCc2cccs2)cc(OC)c1OC | x | 10.3 | -6.7% | x | -4.9% | x
CCC(CC)CN1C(N(C)C)=NC[C@@H]1CC(C)C | 9.4% | 3.1 | 16.4µM* | -0.4% | 18.4µM* | 1.5%[9.22 µM]
CN(C)c1ccc(/C=c2\sc3nc(-c4ccccc4)nn3c2=O)cc1 | x | x | x | 3.6% | x | x
